HttQ103 aggreg – mutant huntingtin aggregation inhibition; PC12 HttQ103-GFP aggregates, Acumen cytometry, 40 h; Potency, µM (highest dose often 46.1 µM), for the others: top-dose activity change, negative = inhibition, hits mostly inhibitors; hit rate 1.1% among 220,000; AID 1688; active = well fitted curve in the direction sought with a large enough effect; inconclusive = small, poorly fitted or top-dose-only effect, or another doubt; inactive = no such curve, though single readings can be large; an effect the other way counts as inactive or inconclusive; note: % is set by controls: 0 for no effect and ±100 for the full control effect; nearly all actives have a fitted effect of over 60% in size
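Read-out: GFP aggregate count by laser scanning cytometer (488 nm excitation, 500-530 nm emission, 1–25 µm objects >6 SD above background). Cells: PC12, inducible HTTex1-Q103-GFP, 100 nM tebufenozide; compounds titrated.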
HTT ATP protect – protects HTT-Q103 PC12 cells, measured by ATP; Potency, µM (series often up to 56.4 µM), for inactives: cytoprotection (ATP increase), hits mostly activators; PC12 HTT-Q103 induced, cytoprotection, ATP luminescence, 40 h; hit rate 0.14% among 230,000; active = well fitted curve in the direction sought with a large enough effect; inconclusive = small, poorly fitted or top-dose-only effect, or another doubt; inactive = no such curve, though single readings can be large; an effect the other way counts as inactive or inconclusive; note: % of control where 0% means no effect; nearly all actives have a fitted effect of over 45% in size
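Cells were plated at 1500 per well in phenol red-free DMEM with 5% equine and 5% calf serum. Tebufenozide (100 nM final) and compounds were added, then ATPlite reagent, and luminescence was read.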
LMNA splice mod – modulators of lamin A splicing; HeLa LMNA splicing GFP/RFP minigene ratio, 48 h; Potency, µM (highest dose often 46.1 µM), for the others: at the top dose ratio change, negative = inhibition, hits mostly inhibitors; hit rate 0.01% among 200,000; active = well fitted inhibition curve with a large enough effect in the signal ratio, with a control signal flat, not every such curve was filed as active; inconclusive = small, poorly fitted or top-dose-only effect, or effect the other way, or a change in a side signal; the % refers to the signal ratio; note: % is set by controls: 0 for no effect and ±100 for the full control effect
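S3 HeLa cells stably expressing lamin A-EGFP splicing minigene plus DsRed2, 600 cells/well, 48 h compound exposure at 37C. Laser-scanning cytometry; analysed as GFP (500-530 nm)/RFP (575-640 nm) total intensity ratio; 0.5% DMSO vehicle.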
ALDH1A1 block – blocks purified human ALDH1A1 activity; P00352; Potency, µM (titrated, usually from 75.3 µM), without a hit: at the highest dose activity, negative = inhibition, most hits filed as inhibitors; hit rate 7.3% among 220,000; Purified ALDH1A1, NADH fluorescence, propionaldehyde substrate;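 note: plate controls were no enzyme wells and a reference inhibitor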
Target sequence (P00352 whole entry, looked up): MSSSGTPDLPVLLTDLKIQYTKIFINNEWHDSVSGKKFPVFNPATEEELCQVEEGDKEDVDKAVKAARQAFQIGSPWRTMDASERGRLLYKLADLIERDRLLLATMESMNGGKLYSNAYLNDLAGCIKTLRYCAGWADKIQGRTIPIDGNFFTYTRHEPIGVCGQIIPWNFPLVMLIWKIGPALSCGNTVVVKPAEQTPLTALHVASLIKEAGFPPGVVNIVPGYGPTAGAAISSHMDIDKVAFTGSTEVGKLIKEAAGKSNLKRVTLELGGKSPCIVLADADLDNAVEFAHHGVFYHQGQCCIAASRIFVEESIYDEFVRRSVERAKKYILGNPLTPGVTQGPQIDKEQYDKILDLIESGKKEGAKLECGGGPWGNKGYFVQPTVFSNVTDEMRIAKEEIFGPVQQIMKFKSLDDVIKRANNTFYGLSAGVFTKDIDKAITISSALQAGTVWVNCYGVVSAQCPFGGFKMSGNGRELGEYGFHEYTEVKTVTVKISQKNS
HPGD block – blocks human HPGD enzyme activity; AID 894; Potency, µM, for the others: top-dose activity change, negative = inhibition, most hits filed as inhibitors; P15428; purified HPGD, NADH fluorescence kinetic, PGE2 substrate; hit rate 4.3% among 150,000; note: % is set by controls: 0 for no effect and ±100 for the full control effect
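20 nM HPGD preincubated 15 min at room temperature with compound in 50 mM Tris-HCl pH 8, 0.01% Tween 20. Started with 1 mM NAD+ and 30 uM prostaglandin E2; NADH fluorescence (360/450 nm) read 5 times over 30-s intervals, last minus first.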
Numbers without * were called inactive; ? = inconclusive; nt = no result shown; [ ] = dose if it differs, or a comment. A selection: hits, their analogues and other compounds. The true share with any hit is near 8.8%. Unless noted, calls come from the whole dose curve; as a rule, active = well fitted inhibition curve with a large enough effect (not every such curve was filed as active); inconclusive = small, poorly fitted or top-dose-only effect, or another doubt; inactive = no such curve, though single readings can be large or run the other way. Potency is the fitted concentration of half-maximal effect.

SMILES	HttQ103 aggreg	HTT ATP protect	LMNA splice mod	ALDH1A1 block	HPGD block
CN1c2ccsc2C(O)=C(C(=S)Nc2ccc(F)c(Cl)c2)S1(=O)=O	-2%	-44%	?	9.5µM*	?
CC1CN(C(=S)NC(=O)c2ccc([N+](=O)[O-])cc2)CC(C)O1 (configuration not stated)	13%	-5%	-5%	-9%	0%
CCn1c(SCc2nc3ccccc3s2)nc2cc(S(=O)(=O)N3CCOCC3)ccc21	nt	-9%[10 µM]	nt	nt	nt
CC1Cc2ccccc2N1C(=S)NC(=O)c1ccco1 (configuration not stated)	-2%	-23%	5%[46 µM]	22µM*	nt
Nc1c2c(nc3sc4c(c13)CCCC4)-c1ccccc1CC2	-1%[9.22 µM]	-29%[10 µM]	nt	nt	nt
O=C(CC1(O)C(=O)Nc2ccccc21)c1cccc(Br)c1 (configuration not stated)	13%	nt	7%	-5%	-10%
COc1ccc(-n2ccnc2SCC(=O)Nc2cccc(OC)c2)cc1	nt	nt	1%[46 µM]	nt	nt
Cc1ccc(S(=O)(=O)N/N=C\c2cccnc2)cc1	16%	-30%	?	?	-15%
Cc1cc(C)c2ccc(=S)[nH]c2n1	12%	-14%	-6%[9.22 µM]	3.5µM*	nt
Cc1onc(-c2ccccc2)c1CNS(=O)(=O)c1cccc(Br)c1	0%[9.22 µM]	14%[10 µM]	nt	2.8µM*	nt
O=C(CSc1nnc(CNC(=O)c2c(F)cccc2Cl)o1)Nc1ccc2c(c1)OCCO2	2%	-1%	5%	18µM*	-7%
Cc1ccc2ncc3c(-c4ccccc4)nn(CC(=O)NC4CCCCC4)c3c2c1	nt	nt	9%[46 µM]	nt	nt
COc1cccc(/C=N/n2c(C)nc3ccccc32)c1OC	13µM*	-31%[10 µM]	?	?	-10%
N#CC1=C(N)Oc2cc3ccccc3cc2C1c1cccnc1 (configuration not stated)	3%	-11%	-18%	14µM*	28µM*
COc1ccc(-c2nnn(CC(=O)Nc3sc4c(c3C#N)CCCC4)n2)cc1	12%	-11%	8%	10µM*	-18%
COC(=O)c1ccc2c(c1)SC1=C(CCCC1=O)N2	?	-11%	-6%	4%	40µM*
CCNC(=O)c1cc2ccccc2o1	-1%	nt	0%	10%	-4%
O=S(=O)(O)c1cc(S(=O)(=O)O)c2c(N=Nc3cccc4ccccc34)c(O)ccc2c1	nt	-33%[10 µM]	nt	?	-8%
COc1cc(/C=C2\SC(=O)N(CC(=O)Nc3cccc(C)c3)C2=O)cc([N+](=O)[O-])c1O	-26%	19%	nt	22µM*	nt
CC(=O)OCc1ccco1	nt	-15%	nt	22µM*	-8%
Fc1ccccc1CSc1nc2ncccc2[nH]1	-24%	-1%[10 µM]	15%	22µM*	18µM*
CCCCc1ccc(NC(=S)Nc2ccc(Nc3ccc(OC)cc3)cc2)cc1	20%	28%[10 µM]	?	7.1µM*	?
COc1ccc(-c2cnnc(CCCn3ccnc3-c3ccccc3)n2)cc1	nt	-14%[10 µM]	nt	-6%[13.5 µM]	nt
COc1ccc(CCNC(=O)c2cc(Sc3cccc(Cl)c3)nc3ccccc23)cc1OC	nt	nt	-17%[46 µM]	nt	nt
O=C1C2C3C=CC(C4CC34)C2C(=O)N1/N=C/c1ccc(-c2ccc(F)cc2[N+](=O)[O-])o1 (configuration not stated)	?	-19%	-22%	?	20µM*
SMILES	HttQ103 aggreg	HTT ATP protect	LMNA splice mod	ALDH1A1 block	HPGD block
Nc1nnc(SCCN2C(=O)c3ccccc3C2=O)s1	21%	-5%	-1%	0%	-8%
COc1ccc(CC(=O)N2CC(=O)N(CCc3ccccc3)C(=O)C2)cc1	2%	8%	-6%	10µM*	-16%
Cc1ccc(Cn2ncc3c(N4CCN(C5CCCC5)CC4)ncnc32)cc1	-2%[9.22 µM]	12%[10 µM]	4%[46 µM]	-5%	nt
COc1ccc(O)c(/C=N/NC(=O)c2ccc(CSc3nc(C)cc(C)n3)cc2)c1	5.6µM*	-10%[10 µM]	?	?	-9%
COC(=O)c1ccc(C#CC(NP(=O)(c2ccccc2)c2ccccc2)c2ccccc2)cc1 (configuration not stated)	nt	?	nt	?	25µM*
CCOc1ccc(NC(=S)NN(C)C(=S)Nc2ccc(OCC)cc2)cc1	-24%	nt	?	28µM*	-14%
O=C(c1cc(-c2ccco2)on1)N1CCOCC1	-6%	-5%	7%	?	-27%
Cc1ccc(S(=O)(=O)c2nc(NN(C)C)sc2Cl)cc1	2%	-18%	nt	3%	nt
CCc1ccccc1NC(=O)C(=O)NCCc1sc(-c2cccc(C)c2)nc1C	nt	nt	13%[46 µM]	nt	nt
COCCn1c(C)cc(C2=NNC(=Nc3ccccc3F)SC2)c1C	12%	-45%	-1%	18µM*	-23%
CCc1nc(OCc2ccccc2)c2sc3nc4c(cc3c2n1)COC(C)(C)C4	-10%	-13%	5%	0.79µM*	-25%
O=C(O)C1CC(=O)N(c2ccc(OCc3ccc(Cl)cc3Cl)cc2)C1 (configuration not stated)	3%	-33%	1%	1%	14µM*
CC1=C(/C=C/C(C)=C/C=C/C(C)=C/C=O)C(C)(C)CCC1	nt	-81%	nt	22µM*	-13%
CC/C(C)=N/NS(=O)(=O)c1ccc(C)c([N+](=O)[O-])c1	-20%[9.22 µM]	-12%[10 µM]	nt	nt	nt
c1nc(NCCc2cnc[nH]2)c2[nH]cnc2n1	nt	-6%[10 µM]	nt	2%[13.5 µM]	-14%
O=C1Nc2ccccc2S/C1=C/c1cccs1	?	33%[10 µM]	nt	nt	nt
CCOC(=O)CSc1nnc(CSc2nc3ccccc3c(=O)[nH]2)n1-c1ccccc1	-4%	3%	-4%	?	4.5µM*
Cc1ccc(/C=C/C(=O)Nc2cccnc2)o1	-7%	nt	1%	10µM*	22µM*
CCOC(=O)C1CCN(c2cc(C)nc3c(-c4ccccc4OC)c(C)nn23)CC1	nt	nt	-2%[46 µM]	nt	nt
CC(=O)Nc1sc(C)c(C)c1C(=O)Nc1ccc(C)cc1	5%	-13%	9%[0.0737 µM]	1%	-2%

Bioassay records deposited in PubChem BioAssay by National Center for Advancing Translational Sciences (NCATS).
